# MCF10A rerep: DNA re-replication induction in MCF 10a cells; actives 2.9% (n = 350,000); Potency, µM (doses to about 46.1 µM), hits mostly activators; MCF 10A DNA re-replication, Hoechst nuclear intensity, 48 h; AID 624296; further: nearly all actives have a fitted effect of over 50% in size
# HT1080 IDH1KD tx: toxicity to HT-1080 IDH1 knockdown cells (counter line) | HT-1080 IDH1 knockdown viability, ATP luminescence, 48 h | Potency, µM (series often up to 46.1 µM), usual class: cytotoxic | actives 2% (n = 360,000) | AID 686971
#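 CellTiter-Glo luminescence after 48 h compound exposure at 37 degrees C of IDH1-knockdown HT-1080 cells in 5% FBS RPMI. %Activity scaled between DMSO wells and cell-free media wells, with curves fitted and assigned curve classes.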
# HT1080NT lethal: kills 2HG-producing HT-1080-NT fibrosarcoma cells; HT-1080-NT fibrosarcoma viability, CellTiter-Glo ATP luminescence, 48 h; Potency, µM (highest dose often 46.1 µM), most hits filed as cytotoxic; actives 1.6% (n = 360,000); AID 686970;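 further: NT is the 2HG producing partner of a matched IDH1 knockdown line; nearly all actives have a fitted effect of over 55% in size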
#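 Viability by CellTiter-Glo luminescence after 48 h compound exposure at 37C of HT-1080-NT cells (750/well, RPMI, 5% FBS). % activity scaled between DMSO wells and medium-only wells, then curve-fitted and categorized by curve class.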
# KB-3-1 cytotox: kills parental KB-3-1 adenocarcinoma cells. KB-3-1 viability, CellTiter-Glo ATP luminescence, 72 h. Potency, µM (highest dose often 46.1 µM), most hits filed as cytotoxic. actives 1.4% (n = 400,000). AID 1347075; further: nearly all actives have a fitted effect of over 60% in size
#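 Using CellTiter-Glo luminescence, growth of non-resistant KB-3-1 adenocarcinoma cells is assessed 72 h after pin-tool compound addition at 37 °C. Normalized responses across the concentration series yield fitted curves.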
# SW480 rereplic: induces DNA re-replication in SW480 colon adenocarcinoma cells. SW480 DNA re-replication, Hoechst DNA content imaging, 48 h. Potency, µM (highest dose often 46.1 µM), most hits filed as activators. actives 1.8% (n = 340,000); further: nearly all actives have a fitted effect of over 55% in size
#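 Readout is total intensity of Hoechst-stained nuclei, excited at 405 nm and collected at 500-530 nm. Compound treatment lasted 48 hr at 37 C in 5% CO2 before staining.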
# KB-V1 MDR tox: kills drug-selected multidrug resistant KB-V1 cells; KB-V1 MDR cells viability, CellTiter-Glo, 72 h; Potency, µM (top dose mostly 46.1 µM), hits mostly cytotoxic; actives 3.4% (n = 400,000); AID 1347076; further: nearly all actives have a fitted effect of over 60% in size
#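 KB-V1 cells (P-gp-expressing MDR subline of KB-3-1) in phenol-red-free DMEM with 10% FBS were exposed to library compounds over a concentration series for 72 h at 37 degrees C. Viability read by CellTiter-Glo luminescence; concentration-effect curves fitted after normalization.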
# A number is an active result; n = inactive; u = inconclusive; x = no result shown; [ ] = dose if it differs, or a comment. An excerpt weighted towards active compounds, which were near 8% of everything screened. The call rests on the fitted dose curve; in most records, active means well fitted curve in the direction sought with a large enough effect; inconclusive means small, poorly fitted or top-dose-only effect, or another doubt; inactive means no such curve, though single readings can be large; an effect the other way counts as inactive or inconclusive.
SMILES,MCF10A rerep,HT1080 IDH1KD tx,HT1080NT lethal,KB-3-1 cytotox,SW480 rereplic,KB-V1 MDR tox
CN(Cc1ccccc1)C(=O)C1CCC(CNS(=O)(=O)c2cccc3cccnc23)CC1 (stereo not given),n,n,n,n,u,9.2µM
O=C(C[C@@H]1C/C=C\C[C@H](Cc2ccc(F)cc2)C(=O)OC[C@H]2CCCN2C1=O)N[C@H](CO)Cc1ccccc1,n,n,n,n,n,n
CCOc1ccc(S(=O)(=O)NCc2cccnc2)cc1NC(=O)c1ccccc1F,13µM,n,n,18µM,9.2µM,u
C/C(=N\NC(=O)c1ccc(CN2CCc3ccccc3C2)cc1)c1ccccc1O,23µM,21µM,u,15µM,21µM,u
CCOC(=O)COc1cccc2c(=O)n(CC(=O)NCc3ccccc3)ccc12,1.5µM,0.46µM,0.52µM,0.92µM,u,1.6µM
Cc1ccc(NP(=O)(Nc2ccc(C)cc2)Nc2ccc(C)cc2)cc1,n,n,n,21µM,u,u
Cc1ccc(CN=C(N)Nc2nc(C)cc(C)n2)cc1,u,7.3µM,7.3µM,2.6µM,15µM,n
S=C(NCCc1ccccc1)N1CCCC1,n,n,n,n,n,n
CCc1cc2c(=O)c(-c3nc4ccccc4[nH]3)coc2cc1OC(=O)N1CCOCC1,u,n,n,u,n,3.3µM
CN(C)c1ccc(CN(C(=O)COc2ccc(Br)cc2)C2CCS(=O)(=O)C2)cc1 (stereo not given),n,n,n,n,n,8.2µM
COc1ccc(-c2nc3ccccc3c(C(=O)Nc3ccc(S(=O)(=O)Nc4cc(C)on4)cc3)c2C)cc1,18µM,u,u,u,u,n
CCOC(=O)c1ccc(NC(=O)c2ccccc2[N+](=O)[O-])cc1,n,n,n,n,n,n
O=[N+]([O-])c1ccc(CSc2nc3ccccc3o2)cc1,n,n,n,n,n,n
CCOC(=O)c1[nH]c(C)c(CCC(=O)Nc2cccc(C(F)(F)F)c2)c1C,x,x,x,n,x,n
Cc1cccc(/C(N)=N/OC(=O)c2ccoc2C)c1,u,16.4µM,u,u,n,u
CC(=O)OCC(=O)C1CCC2C3CCC4=CC(=O)C=CC4(C)C3CCC12C (stereo not given),n,n,n,n,n,16µM
O=C(NC1CCCCC1)C(c1ccco1)N(C(=O)c1csnn1)C1CCCC1 (stereo not given),n,n,n,n,n,16µM
CCc1ccc(CNCc2c(C(=O)O)n(Cc3ccc(C)cc3)c3cc(C)ccc23)cc1,x,x,x,18µM,x,n
O=C(Nc1ccc(-c2nc3c(ccc4ccccc43)o2)cc1)c1ccco1,4.6µM,10µM,10µM,n,u,n
CC(CNC(=O)c1csc2c1CCCCC2)c1ccccc1 (stereo not given),x,x,x,n,x,n
COCCCNC(=O)CN1C(=O)/C(=C/c2ccccc2)Sc2ccccc21,n,n,u,n,n,u
Cc1ccc2c(CN(C)Cc3ccccc3)cc(=O)oc2c1,x,n,u,n,x,n
COc1ccc(N2CCN(C(=O)c3ccc4c(c3)N(Cc3ccc(F)cc3)C(=O)c3ccccc3S4=O)CC2)cc1 (stereo not given),x,x,x,n,x,n
CCN1CCc2c(sc(NC(=O)c3ccc(S(=O)(=O)N4CCOCC4)cc3)c2C(=O)OC)C1,14.6µM,u,u,n,u,n
O=C(Nc1cc(Cl)cc(Cl)c1)c1cccc(OC(F)F)c1,u,n,n,13µM,n,16µM
SMILES,MCF10A rerep,HT1080 IDH1KD tx,HT1080NT lethal,KB-3-1 cytotox,SW480 rereplic,KB-V1 MDR tox
O=C(Nc1ccc2oc(=O)ccc2c1)c1ccc(-c2cccc(Cl)c2)o1,n,n,n,n,u,u
COc1ccc(-n2nc(C(=O)NCC(=O)NCC3CCCO3)c3ccccc3c2=O)cc1Cl (stereo not given),n,n,n,n,n,9.2µM
CCOC(=O)C1CCCN(C(=O)c2cccc(OC(F)(F)F)c2)CC1 (stereo not given),x,n,n,n,x,n
C[C@H]1CN=C(N(C)C)N1CCCC1CCCCC1,n,n,n,n,n,n
O=C(NCCN1CCCC1)c1ccccc1Cl,n,n,n,n,n,n
COc1ccc(C)cc1N(C(=O)COc1ccccc1)c1nc2ccccc2s1,n,n,n,n,n,21µM
N=c1c(S(=O)(=O)c2ccc(Cl)cc2)cc2c(=O)n3ccccc3nc2n1CCN1CCOCC1,n,n,n,n,n,13µM
CCN(Cc1ccccc1)C(c1ccc(C(F)(F)F)cc1)c1nnnn1C(C)(C)C (stereo not given),u,n,n,16µM,n[9.22 µM],21µM
Cn1c(SCC(=O)NNC(=O)Cc2ccccc2)nnc1-c1ccccc1,n,n,n,n,u,u
CC(C)CN(C(=O)CN(C)CC(=O)Nc1ccc(Cl)c(C(F)(F)F)c1)c1c(N)n(CC(C)C)c(=O)[nH]c1=O,u,n,n,n,n,n
CCC1CCCCN1S(=O)(=O)c1ccc(C(=O)Nc2nnc(-c3cccs3)o2)cc1 (stereo not given),u,14µM,8.9µM,u,u,5µM
C#CCNC(=O)C1=C[C@@H](C)C[C@@H](OCc2ccc(CO)cc2)O1,n,n,n,n,n,n
COC(=O)c1c(C)[nH]c(C(=O)CN2C(=O)C3CC=CCC3C2=O)c1C (stereo not given),n,n,n,n,n,21µM
COC(=O)c1ccccc1NC(=O)CN1C(=O)COc2ccc(Cl)cc21,x,x,x,n,x,u
COCCN1Cc2cccc(C(=O)Nc3ccc(Cl)cc3Cl)c2C1=O,x,x,x,n,x,n
CCOC(=O)[C@]12CCC=C1N(Cc1cccc3ccccc13)C(=O)[C@H](CC(=O)NCc1cccc3ccccc13)C2,x,n,n,n,x,u
COc1ccc2c(COC(=O)c3cccc(S(=O)(=O)NCC(C)C)c3)cc(=O)oc2c1,u,n,n,n,n,n
COC(=O)c1nnn(-c2cccc(C)c2)c1N,x,x,x,n,x,n
CCCC(=O)NC(c1ccc(OC)cc1)c1c(O)ccc2ccccc12 (stereo not given),3.7µM,u,u,u,21µM,u
CCN(CC(=O)Nc1ccc(OC)cc1)C(=O)c1ccc2c(c1)NC(=O)C(C)S2 (stereo not given),n,n,n,n,n,u
COc1ccccc1CNc1cc(CSc2ccc(Cl)cc2)nc(C)n1,u,u,u,u,n,15µM
COc1cccc(NC(=O)CN(C)C(=O)CSc2nc3ccccc3s2)c1,n,n,n,n,n,u
COCCN(Cc1ccccc1)C(=O)c1ccc2c(=O)n3c(nc2c1)CCC3,n,n,n,n,n,n
COc1cccc(C2C3=C(CC(C)(C)CC3=O)Nc3cc4c(cc32)OCO4)c1 (stereo not given),u,n,n,n,n,u
O=C1c2ccccc2-c2onc3ccc(NCc4ccco4)c1c23,n,u,n,n,u,10.3µM

# Screens as filed in PubChem.
